According to PubChem BioAssay (EPA / NIEHS):
Records with an inconclusive call do not appear. Active and inactive are the calls of the source. How the source made its calls, unless noted: active means hit-call score of the fitted dose curve at least 0.9, where 1 is the maximum; inactive means score below 0.9.

Key:
[1] = CCTE_Shafer_MEA_dev_bursting_electrodes_number: CCTE's Neural Network Formation Assay for Number of Bursting Electrodes, Shafer Lab (AID 2284043; active means hit-call score of the fitted dose curve at least 0.9, where 1 is the maximum)
How it was run: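 Counted: electrodes with burst rate ≥1 per 2 min in each well. Cells: primary rat cortex, 1.5 x 10^5/well, on 16-electrode MEA wells. Exposure: DIV 0–12, compound renewed DIV 5 and 9. Recording days 5, 7, 9, 12; AUC vs DMSO baseline.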

[2] = CCTE_Shafer_MEA_dev_per_burst_interspike_interval: CCTE's Neural Network Formation Assay for Burst Interspike Interval, Shafer Lab (AID 2284044);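 further: mean spike spacing inside bursts as AUC over recordings on days 5 7 9 12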
How it was run: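 Spontaneous activity of maturing rat cortical networks is recorded on DIV 5, 7, 9 and 12 under chronic compound exposure beginning at plating. Endpoint: burst interspike interval well-mean, collapsed into trapezoidal AUC and fitted in the negative direction relative to DMSO.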

[3] = CCTE_Shafer_MEA_dev_burst_duration_mean: CCTE's Neural Network Formation Assay for Mean Burst Duration, Shafer Lab (AID 2284045)
How it was run: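 Network-formation assay in primary rat cortical neurons; treatment spans twelve days of development. Mean burst duration per well is integrated by trapezoidal AUC and fitted in the loss-of-signal direction against DMSO baseline.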

[4] = CCTE_Shafer_MEA_dev_interburst_interval_mean: CCTE's Neural Network Formation Assay for Mean Interburst Interval, Shafer Lab (AID 2284046);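 further: well-mean interburst interval of bursting electrodes as AUC over four recording days; curve fitted for decrease in interburst interval relative to DMSO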
How it was run: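 Rat cortical neurons, 1.5 x 10^5 cells/well, 48-well MEA; compound from day 0 through DIV 12, media and treatment renewed DIV 5/9. Recordings DIV 5, 7, 9, 12; well-mean interburst interval → trapezoidal AUC, loss direction vs DMSO.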

[5] = CCTE_Shafer_MEA_dev_inter_network_spike_interval_mean: CCTE's Neural Network Formation Assay for Mean Inter-network Spike Interval, Shafer Lab (AID 2284047);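 on AC50: potency for a decrease in mean inter-network spike interval below DMSO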
How it was run: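 Primary rat cortical neurons on PEI-coated 48-well MEAs (16 electrodes/well) were exposed from plating day 0 to DIV 12, with dosing renewed at DIV 5 and 9. Recordings at DIV 5, 7, 9, 12 were collapsed by trapezoidal AUC, loss-of-signal fit vs DMSO.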

[6] = CCTE_Shafer_MEA_dev_network_spike_number: CCTE's Neural Network Formation Assay for Number of Network Spikes, Shafer Lab (AID 2284048);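 further: synchronized bursts across electrodes counted on days 5 7 9 12 and integrated as AUC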
How it was run: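 Extracellular recordings from 16-electrode wells track network formation in rat cortical cultures under continuous treatment from plating. The endpoint is network spike number, expressed as AUC across DIV 5–12 relative to DMSO vehicle.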

[7] = CCTE_Shafer_MEA_dev_network_spike_peak: CCTE's Neural Network Formation Assay for Mean Number of Electrodes in Network Spike, Shafer Lab (AID 2284049)
How it was run: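 Continuous 12-day exposure of rat cortical cultures, starting at plating, on MEA plates. Endpoint: electrodes participating in network-spike peaks, AUC across DIV 5–12, DMSO as negative control.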

[8] = CCTE_Shafer_MEA_dev_spike_duration_mean: CCTE's Neural Network Formation Assay for Mean Spike Duration, Shafer Lab (AID 2284051);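 further: mean network spike duration pooled as area under curve over DIV 5 to 12 recordings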
How it was run: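 Rat cortical primary cultures, 48-well MEA (16 electrodes/well); compound from plating, renewed DIV 5, 9. Network spike duration (AxIS adaptive detector) recorded DIV 5/7/9/12, combined as trapezoidal AUC; loss direction vs DMSO.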

[9] = CCTE_Shafer_MEA_dev_network_spike_duration_std: CCTE's Neural Network Formation Assay for Standard Deviation of Network Spike Duration, Shafer Lab (AID 2284052);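 further: area under curve of spike duration SD across recording days 5 to 12; hits are decreases in network spike duration SD versus DMSO vehicle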
How it was run: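 Rat cortical cultures, 1.5 x 10^5 cells/well, exposed continuously from plating to DIV 12 with media/compound renewal at DIV 5, 9. Spontaneous activity recorded DIV 5/7/9/12, AxIS adaptive spike detector; AUC across days; negative direction vs DMSO.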

[10] = CCTE_Shafer_MEA_dev_per_network_spike_spike_number_mean: CCTE's Neural Network Formation Assay for Mean Number of Spikes in a Network Spike, Shafer Lab (AID 2284053)
How it was run: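 Rat cortical primary cultures on 48-well MEA; compound from day 0, re-dosed with full media change DIV 5, 9. Recorded DIV 5, 7, 9, 12; spikes in 0.05 s window at network-spike peak ÷ total network spikes; AUC; loss vs DMSO.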

[11] = CCTE_Shafer_MEA_dev_per_network_spike_spike_percent: CCTE's Neural Network Formation Assay for Percent of Spikes in a Network Spike, Shafer Lab (AID 2284054)
How it was run: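 Developing networks of rat cortical neurons are dosed at day 0 and recorded extracellularly four times up to day 12. The endpoint is the area under the curve of percent spikes in network spikes, fitted in the negative direction relative to DMSO.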

[12] = CCTE_Shafer_MEA_dev_LDH: CCTE's Lactate Dehydrogenase Assay for Cytotoxicity in the Neural Network Formation Assay, Shafer Lab (AID 2284068; active means hit-call score of the fitted dose curve at least 0.9, where 1 is the maximum;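 further: exposure for twelve days from plating with re-dosing on DIV 5 and 9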)
How it was run: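 Rat cortical primary neurons, MEA culture; dosing day 0–12, full medium plus compound exchange DIV 5, 9. Read-out: LDH enzyme activity, spectrophotometric. DMSO = negative control/baseline; signal loss → cytotoxicity.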

[13] = CCTE_Shafer_MEA_dev_mutual_information_norm: CCTE's Neural Network Formation Assay for Mutual Information Normalization, Shafer Lab (AID 2284091)
How it was run: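 Exposure of primary rat cortical neurons began at plating and ran to DIV 12, with full media and treatment renewal after DIV 5 and 9 recordings. Mutual information AUC (DIV 5–12) was analysed for loss versus DMSO.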

[14] = CCTE_Shafer_MEA_dev_correlation_coefficient_mean: CCTE's Neural Network Formation Assay for Mean Correlation Coefficient, Shafer Lab (AID 2284093)
How it was run: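 Rat cortical cultures, 1.5 x 10^5 cells/well, dosed from day 0 for 12 days. Spontaneous spikes recorded DIV 5/7/9/12; electrode-pair correlation coefficients averaged, AUC taken. Fit in loss direction vs DMSO.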

DIO2 (gene 1734) = experiment: CCTE_GLTED_hDIO2: CCTE's human Deiodinase 2 (DIO2) Inhibition Assay, Great Lakes Toxicology and Ecology Division (GLTED) Lab (AID 2284050; active means hit-call score of the fitted dose curve at least 0.9, where 1 is the maximum)
How it was run: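 Inhibition is judged by reduced iodide release: uninhibited human DIO2 frees iodide from substrate over 3 h, measured afterward by Sandell-Kolthoff colorimetry. Iodinated chemicals or nitrite, iron and thiocyanate may interfere.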

DIO3 (gene 1735) = experiment: CCTE_GLTED_hDIO3: CCTE's human Deiodinase 3 (DIO3) Inhibition Assay, Great Lakes Toxicology and Ecology Division (GLTED) Lab (AID 2284055; active means hit-call score of the fitted dose curve at least 0.9, where 1 is the maximum;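 further: potency is for inhibition seen as loss of released iodide signal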)
How it was run: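 Human type 3 deiodinase, expressed via adenovirus system, was exposed to test chemicals for 3 hours in a cell-free format. Released iodide was then determined spectrophotometrically by Sandell-Kolthoff; plates ran in triplicate.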

[15] = CCTE_Shafer_MEA_dev_AB: CCTE's Alamar Blue Assay for Cytotoxicity in the Neural Network Formation Assay, Shafer Lab (AID 2284083; active means hit-call score of the fitted dose curve at least 0.9, where 1 is the maximum;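 further: resazurin reduction fluorescence as viability of cultured neurons; twelve days of exposure from plating with re-dosing on DIV 5 and 9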)
How it was run: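 Rat cortical primary cultures, 1.5 x 10^5 cells/well on MEA; continuous compound exposure over 12 days of network development, re-dosed with full medium change DIV 5 and 9. Alamar Blue fluorescence; loss of signal = cytotoxicity vs DMSO baseline.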

[16] = IUF_NPC1b_proliferation_BrdU_72hr: Leibniz Research Institute for Environmental Medicine (IUF) 72-hour Neural Progenitor Cell Bromodeoxyuridine (BrdU) Proliferation Assay (NPC1b) (AID 2284207)
How it was run: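 Neural progenitor spheres of human fetal origin are treated for three days; BrdU added for the last 16 h is quantified by luminescence ELISA, with DMSO as baseline and EGF/FGF omission as positive control.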

[17] = CCTE_Shafer_MEA_acute_LDH: CCTE's Lactate Dehydrogenase Assay for Cytotoxicity in the Neural Acute Assay, Shafer Lab (AID 2284086; active means hit-call score of the fitted dose curve at least 0.9, where 1 is the maximum;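 further: active means LDH release rises above DMSO vehicle level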)
How it was run: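 Medium collected from MEA wells of primary rat cortical cultures (DIV 13 or 15) immediately after 40 min chemical exposure is assayed spectrophotometrically for lactate dehydrogenase activity. Endpoint fitted in positive direction versus DMSO.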

| SMILES | outcome [1] | outcome [2] | outcome [3] | outcome [4] | AC50 [5] | outcome [6] | outcome [7] | outcome [8] | outcome [9] | outcome [10] | outcome [11] | outcome [12] | outcome [13] | outcome [14] | outcome [5] | AC50 (DIO2 (gene 1734)) | AC50 (DIO3 (gene 1735)) | outcome [15] | outcome [16] | outcome [17] |
| --- | --- | --- | --- | --- | --- | --- | --- | --- | --- | --- | --- | --- | --- | --- | --- | --- | --- | --- | --- | --- |
| O=C(O)C=C(C(F)(F)F)C(F)(F)F | inactive | inactive | inactive | inactive | 15 µM (active) | inactive | inactive | inactive | inactive | inactive | inactive | inactive | inactive | inactive |  |  |  |  |  |  |
| Cc1ccc(S(=O)(=O)OCC(F)(F)C(F)(F)C(F)(F)C(F)(F)C(F)(F)C(F)F)cc1 |  | inactive | inactive | inactive |  | inactive | inactive | inactive | inactive | inactive | inactive | inactive | inactive | inactive | inactive |  |  |  |  |  |
| O=C(O)C(F)(F)C(F)(F)C(F)(F)C(F)(F)C(F)(F)C(F)(F)C(F)(F)C(F)(F)C(F)(F)C(F)(F)C(F)(F)C(F)(F)F |  |  |  |  |  |  |  |  |  |  |  |  |  |  |  | 74.9 µM (active) | 32.8 µM (active) |  |  |  |
| O=C(O)C(F)(F)C(F)(F)C(F)(F)F | inactive | inactive | inactive | inactive |  | inactive | inactive | inactive | inactive | inactive | inactive | inactive | inactive | inactive | inactive |  |  |  |  |  |
| OC[C@@H](O)[C@@H](O)[C@H](O)[C@@H](O)CO | inactive | inactive | inactive | inactive |  | inactive | inactive | inactive | inactive | inactive | inactive | inactive | inactive | inactive | inactive |  |  | inactive | inactive |  |
| CCCCCCOC(=O)c1ccccc1O |  |  |  |  |  |  |  |  |  |  |  |  |  |  |  |  |  |  |  | inactive |
| OCC(F)(F)C(F)(F)C(F)(F)F | inactive | inactive | inactive | inactive |  | inactive | inactive | inactive | inactive | inactive | inactive |  | inactive | inactive | inactive |  |  | inactive |  |  |
| FC(F)(F)C(F)(F)CNCC(F)(F)C(F)(F)F | inactive | inactive | inactive | inactive |  | inactive | inactive | inactive | inactive | inactive | inactive |  | inactive | inactive | inactive |  |  |  |  |  |
